# The list is not random: actives were taken first. Their share in the collection is about 19%.
# TDP1 cell CPT – qHTS for Inhibitors of human tyrosyl-DNA phosphodiesterase 1 (TDP1): qHTS in cells in presence of CPT; Potency, µM (top dose mostly 46.2 µM), inactives show at the highest dose activity change, negative = growth inhibition, hits mostly inhibitors; actives 12% (n = 420,000); chicken DT40 Tdp1-/-;hTDP1 cells + 20 nM CPT, ATP luminescence, 48 h; note: potency is the fitted concentration of half-maximal effect; nearly all actives have a fitted effect of over 55% in size
#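 Cell growth measured by CellTiter-Glo luminescence after a minimum 48 h, 37 C compound exposure with 20 nM CPT in Tdp1-knockout DT40 cells stably expressing hTDP1, seeded 400/well; qHTS titration format.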
# IL-1B inflam inh – qHTS for Inhibitors of Inflammasome Signaling: IL-1-beta AlphaLISA Primary Screen. THP-1 LPS/ATP IL-1B secretion, AlphaLISA, 16 h; hits give low values. activity change, % at 57.5 µM. actives 4.7% (n = 360,000). AID 743279, 2014; in the data active = activity change below about -50%; inconclusive = mostly about -30% to -49%
#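 Secreted IL-1B measured by AlphaLISA bead assay after 16 h compound exposure of THP-1 cells; compounds (final up to 57.5 uM) added 1 h before LPS (250 ng/mL) and ATP (1.25 mM) stimulation; lower signal means less secretion.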
# DT40 TDP1 no CPT – qHTS for Inhibitors of human tyrosyl-DNA phosphodiesterase 1 (TDP1): qHTS in cells in absence of CPT | actives 15% (n = 420,000) | DT40 Tdp1-/- hTDP1 cells, no CPT, ATP luminescence, 48 h | Potency, µM (doses to about 46.2 µM), for the others: at the top dose activity change, negative = growth inhibition, actives largely listed as inhibitors; note: potency is the fitted concentration of half-maximal effect; nearly all actives have a fitted effect of over 55% in size
#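 Readout: luminescence from CellTiter-Glo after 30 min in the dark at RT. Cells: DT40 Tdp1-/- with stable hTDP1, 400/well. Exposure: compounds alone, ≥48 hr, 37 °C.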
# ELG1 repair inh – qHTS screen for small molecules that inhibit ELG1-dependent DNA repair in human embryonic kidney (HEK293T) cells expressing luciferase-tagged ELG1; HEK293T ELG1-luciferase reporter, luminescence, 16 h; DNA damage induced by 5-fluorouridine; Potency, µM (top dose mostly 46.1 µM), inactives show at the top dose activity change, negative = inhibition, actives largely listed as inhibitors; actives 2.3% (n = 330,000); note: potency is the fitted concentration of half-maximal effect; nearly all actives have a fitted effect of over 55% in size
#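 Quantitative HTS, concentration-response format. 2,000 cells/well co-treated with 5-fluorouridine and compound, 16 hr in 5% CO2 at 37 °C; ONE-Glo luminescence read after 30 min.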
# HT1080 IDH1KD tx – qHTS for induction of synthetic lethality in tumor cells producing 2HG: qHTS for the HT-1080-IDH1KD cell line; HT-1080 IDH1 knockdown viability, ATP luminescence, 48 h; Potency, µM (series often up to 46.1 µM), for inactives: at the highest dose activity, negative = toxicity, most hits filed as cytotoxic; actives 2% (n = 360,000); AID 686971, 2013;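 note: potency is the fitted concentration of half-maximal effect; 0% = DMSO wells and -100% = cell-free medium wells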
#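 Viability of IDH1-knockdown HT-1080 fibrosarcoma cells was assessed by CellTiter-Glo after 48 h at 37 °C with titrated compound; concentration-effect curves were classified by fit quality and response size.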
# HT1080NT lethal – qHTS for induction of synthetic lethality in tumor cells producing 2HG: qHTS for the HT-1080-NT fibrosarcoma cell line | HT-1080-NT fibrosarcoma viability, CellTiter-Glo ATP luminescence, 48 h | actives 1.6% (n = 360,000) | Potency, µM (doses to about 46.1 µM), for the others: at the highest dose activity, negative = less viability, usual class: cytotoxic | AID 686970, 2013;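 note: NT is the 2HG producing partner of a matched IDH1 knockdown line; potency is the fitted concentration of half-maximal effect; 0% = DMSO-treated cells and -100% = media-only wells without cells; nearly all actives have a fitted effect of over 55% in size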
#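 Compounds were tested in concentration-response format on HT-1080-NT cells for 48 hours at 37 degrees C. Cell viability came from CellTiter-Glo luminescence; curves were classified by r2, response magnitude and activity.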
# * = called active by the depositor; ? = inconclusive; . = no result shown; ! = not active in a repeat; [ ] = remark or other dose. Unless noted, calls come from the whole dose curve; as a rule, active = well fitted curve in the direction sought with a large enough effect; inconclusive = small, poorly fitted or top-dose-only effect, or another doubt; inactive = no such curve, though single readings can be large; an effect the other way counts as inactive or inconclusive. Unless noted, % is set by controls: 0 for no effect and ±100 for the full control effect.
SMILES,TDP1 cell CPT,IL-1B inflam inh,DT40 TDP1 no CPT,ELG1 repair inh,HT1080 IDH1KD tx,HT1080NT lethal
O=C(CSc1nc2c(oc3ccccc32)c(=O)[nH]1)Nc1cccc(Cl)c1,?,.,-29%,.,.,.
CC(=O)Oc1cc2c(C(=O)NCCCN3CCOCC3)c(C)oc2c2ccccc12,15µM*,17,21µM*,3%,?,?
Cc1ccccc1NS(=O)(=O)c1csc(C(N)=O)c1,-4%,13,15%,0%,4%,7%
Nc1ncnc(Sc2ccc(Cl)cc2)c1[N+](=O)[O-],4.6µM*,?,5.8µM*,?,-14%,-3%
O=C(O)C1(Nc2ccccc2Cl)CCCC1,6%,13,-7%,.,12%,18%
O=C(NCc1cccc(C(F)(F)F)c1)c1ccc2nc([C@H]3C[C@H](O)[C@@H](CO)O3)[nH]c2c1,-5%,7,-15%,.,9%,23%
CCN1CCN(c2cc(C)c3cc(NC(=S)N4CC(C)CC(C)C4)ccc3n2)CC1 (stereo not drawn),?,-89*,?,-24%,16µM*,?
CCOc1ccc(CNC(=O)CCS(=O)(=O)Cc2cccc(Cl)c2)cc1OC,1%,12,11%,-10%,0%,2%
CC(CCC(=O)O)C1CCC2C3CC[C@@H]4CCCC[C@@]4(C)C3CC[C@@]12C (stereo partly drawn),10%,.,-7%,.,.,.
Cc1cccc(C(=O)NCC(=O)NC(C)CCc2ccccc2)c1 (stereo not drawn),1%,0,6%,-14%,0%,14%
O=C(O)CN1C(=O)c2ccc(Oc3ccc4c(c3)C(=O)N(CC(=O)O)C4=O)cc2C1=O,8%,17,2%,14%,12%,11%
CC(=O)N(NC(=O)c1ccc(C)cc1)C1CC(=O)N(c2ccccc2Cl)C1=O (stereo not drawn),-8%,0,-25%,4%,1%,2%
O=C1c2ccccc2CSc2c(O)cccc21,?,-64*,-37%,.,-21%,-11%
CCOc1cccc(N2CCN(CCNC(=O)Nc3ccc(C)cc3)CC2)c1C,?,-68*,?,?,-3%,-5%
CCCCC[C@H]1CN(Cc2ccccc2)C(=O)[C@@H]1CC(=O)NCc1ccccc1,11µM*,-51*,14µM*,8%,-8%,-11%
Cc1ccc(S(=O)(=O)NC(C(=O)Oc2ccc3c(C(F)(F)F)cc(=O)oc3c2)c2ccccc2)cc1 (stereo not drawn),-15%,10,-17%,-12%,20%,20%
CCOC(=O)Cc1csc(NC(=O)c2ccc([N+](=O)[O-])cc2[N+](=O)[O-])n1,-25%,16,-9%,-3%,-1%,0%
O=C(O)c1cc(=O)c2c3nc4ccccc4oc-3cc(=O)c2[nH]1,25µM*,.,11µM*!,.,.,.
COc1ccc(NC(=O)c2ccc3nc(C)sc3c2)cc1,-6%,-15,-41%,?,-2%,-1%
Cc1cc(N2C(=O)C(O)=C(C(=O)c3ccc(C)o3)C2c2cccc(Oc3ccccc3)c2)no1 (stereo not drawn),?,5,23µM*,4%,4%,1%
O=C(C1CCN(c2ncnc3c2nc2n3CCCCC2)CC1)N1CCN(c2ccccc2)CC1,?,.,21µM*,.,.,.
CC(=O)c1ccc(S(=O)(=O)NCCC(=O)NC2CCN(Cc3ccccc3)CC2)cc1,-13%,-87*,?,4%,4%,-2%
Cc1nc(-c2ccc(C)c(N3CCN(C(=O)Nc4ccccc4C(F)(F)F)CC3)c2)no1,-16%,.,1%,.,.,.
